Assay results as given in the supplement of paper PMC8975748.
Structures can show the parent of a compound that is named as a salt.

system: Saccharomyces cerevisiae BY4741 SeMeCo community; test: z-score of prototroph abundance vs DMSO median; higher = larger share of this subpopulation than in DMSO controls; conditions: 10 µM; 24 h; SM minimal medium; subpopulation (auxotrophy): Prototroph
Protocol: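 Fluorescent four-plasmid SeMeCo (self-establishing metabolically cooperating S. cerevisiae BY4741 community; plasmids pH-mRuby2, pL-mWasabi, pU-eCFP, pM-TagRFP657) was grown 24 h in minimal SM medium with each Selleck FDA-approved drug at 10 µM in 384-well plates. Cells were fixed and imaged by high-content confocal microscopy. For each auxotrophic subpopulation (and the prototroph), a z-score gives the deviation from the DMSO vehicle-control population median.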

For `O=C(O)CCC(=O)OC[C@@H](NC(=O)C(Cl)Cl)[C@H](O)c1ccc([N+](=O)[O-])cc1` [Chloramphenicol sodium succinate], which “z-score of prototroph abundance” value is on record?
Its value is -0.62.

With `C#CCN[C@@H]1CCc2ccccc21` [Rasagiline Mesylate] as the compound, how does the “z-score of prototroph abundance” value read?
The value was 0.23.

`Cc1nccn1CC1CCc2c(c3ccccc3n2C)C1=O` (stereo not given) [Ondansetron HCl] was tested. Which “z-score of prototroph abundance” value did it give?
Its value is 0.89.

With `CC1(C)S[C@@H]2[C@H](NC(=O)C(c3ccccc3)S(=O)(=O)O)C(=O)N2[C@H]1C(=O)O` (stereo not given in full) [Sulbenicillin Sodium] as the compound, how does the “z-score of prototroph abundance” value read?
The value was -0.72.

`CN[C@H]1CC[C@@H](c2ccc(Cl)c(Cl)c2)c2ccccc21` [Sertraline HCl] was tested. Which “z-score of prototroph abundance” value did it give?
The value was 1.15.

How did the “z-score of prototroph abundance” value turn out when `COC(=O)Nc1nc2cc([S+]([O-])c3ccccc3)ccc2[nH]1` (stereo not given) [Oxfendazole] was run?
The value was 0.13.

For `CC(C)COCC(CN(Cc1ccccc1)c1ccccc1)N1CCCC1` (stereo not given) [Bepridil hydrochloride], which “z-score of prototroph abundance” value is on record?
Its value is -1.24.

`CCOC(=O)c1ccc(N)cc1` [Benzocaine hydrochloride] was tested. Which “z-score of prototroph abundance” value did it give?
Its value is -0.32.

How did the “z-score of prototroph abundance” value turn out when `CCCCOc1ccc(C(=O)CCN2CCCCC2)cc1` [Dyclonine HCl] was run?
The value was 0.35.

For `COc1ccc(C(C)=O)c(O)c1` [Paeonol], which “z-score of prototroph abundance” value is on record?
The value was -0.25.

With `C[C@@H](O)[C@H]1C(=O)N2C(C(=O)O)=C(S[C@@H]3CN[C@H](C(=O)N(C)C)C3)[C@H](C)[C@H]12` [Meropenem Trihydrate] as the compound, how does the “z-score of prototroph abundance” value read?
The value was -0.19.

For `CO[C@H]1C[C@@H]2CC[C@@H](C)[C@@](O)(O2)C(=O)C(=O)N2CCCC[C@H]2C(=O)O[C@H]([C@H](C)C[C@@H]2CC[C@@H](O)[C@H](OC)C2)CC(=O)[C@H](C)/C=C(\C)[C@@H](O)[C@@H](OC)C(=O)[C@H](C)C[C@H](C)/C=C/C=C/C=C/1C` [Rapamycin (Sirolimus)], which “z-score of prototroph abundance” value is on record?
Its value is -18.4.

Which “z-score of prototroph abundance” value does the source give for `CC(=O)NS(=O)(=O)c1ccc(N)cc1` [Sulfacetamide Sodium] here?
Its value is -0.69.

With `O=C1Nc2ccccc2C1=O` [Isatin] as the compound, how does the “z-score of prototroph abundance” value read?
The value was -0.13.

For `COc1ccc2cc([C@H](C)C(=O)O)ccc2c1` [Naproxen], which “z-score of prototroph abundance” value is on record?
The value was 2.14.

For `CCOc1cc(N)c(Cl)cc1C(=O)NCC1CN(Cc2ccc(F)cc2)CCO1` (stereo not given) [Mosapride Citrate], which “z-score of prototroph abundance” value is on record?
Its value is -0.84.

`Cc1ccsc1/C=C/C1=NCCCN1C` [Morantel tartrate] was tested. Which “z-score of prototroph abundance” value did it give?
Its value is 0.27.

`CCN(CC)C(=O)N1CCN(C)CC1` [Diethylcarbamazine citrate] was tested. Which “z-score of prototroph abundance” value did it give?
Its value is 0.16.

`NC(=N\CCCCCC/N=C(N)/N=C(\N)Nc1ccc(Cl)cc1)/N=C(\N)Nc1ccc(Cl)cc1` [Chlorhexidine diacetate] was tested. Which “z-score of prototroph abundance” value did it give?
The value was 1.46.

`COc1cc(O)c(C(=O)Nc2nc(C(=O)NCCN(C(C)C)C(C)C)cs2)cc1OC` [Acotiamide] was tested. Which “z-score of prototroph abundance” value did it give?
The value was -0.88.

For `C[C@@H](O)[C@H]1C(=O)N2C(C(=O)O)=C(S[C@@H]3CN[C@H](C(=O)Nc4cccc(C(=O)O)c4)C3)[C@H](C)[C@H]12` [Ertapenem sodium], which “z-score of prototroph abundance” value is on record?
The value was 0.33.

For `COc1ccc(Cl)cc1C(=O)NCCc1ccc(S(=O)(=O)NC(=O)NC2CCCCC2)cc1` [Glyburide (Glibenclamide)], which “z-score of prototroph abundance” value is on record?
Its value is -0.6.

How did the “z-score of prototroph abundance” value turn out when `Cc1nc(=O)c2cc(CN(C)c3ccc(C(=O)N[C@@H](CCC(=O)O)C(=O)O)s3)ccc2[nH]1` [Raltitrexed] was run?
Its value is 1.91.

For `Nc1nc(N)nc(-c2cc(Cl)ccc2Cl)n1` [Irsogladine], which “z-score of prototroph abundance” value is on record?
The value was 1.03.

How did the “z-score of prototroph abundance” value turn out when `CCOC(=O)C1=C[C@@H](OC(CC)CC)[C@H](NC(C)=O)[C@@H](N)C1` [Oseltamivir Phosphate] was run?
Its value is 1.28.

For `CC(C)NNC(=O)c1ccncc1` [Iproniazid], which “z-score of prototroph abundance” value is on record?
The value was -0.56.

`C#C[C@]1(OC(C)=O)CC[C@H]2[C@@H]3CCC4=C[C@@H](OC(C)=O)CC[C@@H]4[C@H]3CC[C@@]21C` [Ethynodiol diacetate] was tested. Which “z-score of prototroph abundance” value did it give?
Its value is 0.6.

For `NC(=O)N1c2ccccc2C=Cc2ccccc21` [Carbamazepine], which “z-score of prototroph abundance” value is on record?
The value was 0.13.

How did the “z-score of prototroph abundance” value turn out when `O=C(O[C@H]1CN2CCC1CC2)N1CCc2ccccc2[C@@H]1c1ccccc1` [Solifenacin succinate] was run?
Its value is -0.49.

How did the “z-score of prototroph abundance” value turn out when `Nc1c(CC(=O)O)cccc1C(=O)c1ccccc1` [Amfenac Sodium Monohydrate] was run?
The value was 0.49.

With `O=c1cc(-c2ccc(O)c(O)c2)oc2cc(O)cc(O)c12` [Luteolin] as the compound, how does the “z-score of prototroph abundance” value read?
The value was -0.73.

Which “z-score of prototroph abundance” value does the source give for `CC(=O)NO` [Acetohydroxamic acid] here?
Its value is -0.09.

Which “z-score of prototroph abundance” value does the source give for `CO/N=C(\C(=O)N[C@@H]1C(=O)N2C(C(=O)[O-])=C(C[n+]3cccc4c3CCC4)CS[C@H]12)c1csc(N)n1` [Cefpirome sulfate] here?
Its value is -0.2.

With `Nc1ccc(S(=O)(=O)NC(=O)c2ccccc2)cc1` [Sulfabenzamide] as the compound, how does the “z-score of prototroph abundance” value read?
The value was 0.8.

With `C=C1CCC2C(C)(CO)C(O)CCC2(C)C1CC=C1C=COC1=O` (stereo not given) [Dehydroandrographolide] as the compound, how does the “z-score of prototroph abundance” value read?
The value was -0.69.

Which “z-score of prototroph abundance” value does the source give for `C[C@H](NCc1ccc(OCc2cccc(F)c2)cc1)C(N)=O` [Safinamide] here?
The value was -0.89.

With `COc1ccc(C2CNC(=O)C2)cc1OC1CCCC1` (stereo not drawn) [S- (+)-Rolipram] as the compound, how does the “z-score of prototroph abundance” value read?
Its value is 1.36.

`Nc1nc2[nH]cc(CCc3ccc(C(=O)N[C@@H](CCC(=O)O)C(=O)O)cc3)c2c(=O)[nH]1` [Pemetrexed] was tested. Which “z-score of prototroph abundance” value did it give?
Its value is 3.89.

With `CC1=C[C@H]2C(=O)O[C@H]3C[C@@H](C/C=C(\C)C[C@@H](C)/C=C/C=C4\CO[C@H](/C1=N\O)[C@@]42O)O[C@@]1(CC[C@H](C)[C@@H](C)O1)C3.CC[C@H]1O[C@]2(CC[C@@H]1C)C[C@@H]1C[C@@H](C/C=C(\C)C[C@@H](C)/C=C/C=C3\CO[C@@H]4/C(=N\O)C(C)=C[C@@H](C(=O)O1)[C@]34O)O2` [Milbemycin Oxime] as the compound, how does the “z-score of prototroph abundance” value read?
Its value is 0.31.

Which “z-score of prototroph abundance” value does the source give for `COc1cc(Cc2cnc(N)nc2N)cc(OC)c1OC` [Trimethoprim] here?
Its value is 0.19.
